According to PubChem BioAssay:
“And” between values parts separate entries of the source, which are not always exact repeats. Equal values may be shown once. The source made the active and inactive calls.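 The calls were made as follows, unless noted: active = compounds whose cell count with miR-34 switched on is under 0.7 times the count with it off; inactive = the rest.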

Tests used:
[1] = viability loss with induced miR-34 in A549 – imaging, A549 dox-inducible miR-34, nuclei and caspase counts, primary screen (AID 1347080); conditions: A549 miR-34 inducible, Hoechst nuclei count, 48 h; also: test concentration not given here
[2] = MELAS cybrid and Rieske KO viability enhancers – cell-based, MELAS cybrids, Rieske KO mouse fibroblasts, CellTiter-Glo, primary screen (AID 1508586;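 active = mean z-score across replicates of 1.96 or higher in either the MELAS or the Rieske mutant cell line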;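 also: test concentration not given here; z relative to plate mean and SD of compound and empty wells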); conditions: low glucose
[3] = galactose survival enhancers in mitochondrial complex I cybrids – cell-based, galactose medium, ATP luminescence, primary screen (AID 1645843;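 active = z-score of at least 1.8 in each of two replicates, scored against plate mean and spread of sample wells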;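 also: positive z means more ATP and so rescue of galactose-driven cybrid death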); conditions: complex I mutant cybrid cells, 72 h, stronger effect = higher value
[4] = stronger effect = lower value, cell number ratio, induced over uninduced
[5] = measured here: relative caspase fold change +Dox/-Dox
[6] = measured here: total cells with miR-34 induction, stronger effect = lower value
[7] = measured here: total cells without miR-34 induction
[8] = MELAS cybrid survival, CellTiter-Glo 48 h, stronger effect = higher value
[9] = Rieske KO mouse fibroblast survival, CellTiter-Glo 72 h

| SMILES | fold change [1, 4] | fold change [1, 5] | cell count [1, 6] | cell count [1, 7] | z-score [2, 8] | z-score [2, 9] | z-score [3] |
| --- | --- | --- | --- | --- | --- | --- | --- |
| CSc1ccccc1C(=O)N1CCc2[nH]nc(COc3ccccc3)c2C1 | 0.941 (inactive) | 0.435 | 8390 | 8920 | -0.515 (inactive) | 0.374 | 1.12 (inactive) |
| CN(C)CCc1c[nH]c2ccc(CC3COC(=O)N3)cc12 (stereo not given) | 0.908 (inactive) and 0.936 (inactive) | 1.13 and 0.401 | 9680 and 7960 | 10700 and 8510 | -0.0653 (inactive) | 0.00529 | 0.625 (inactive) |
| NCCC(O)C(=O)NC1CC(N)C(OC2OC(CN)C(O)C(O)C2O)C(O)C1OC1OC(CO)C(O)C(N)C1O (stereo not given) | 0.888 (inactive) | 0.936 | 8210 | 9240 | -1.15 (inactive) | -0.0039 | 0.985 (inactive) |
| O=C(COc1ccc(Cl)cc1)Nc1ccccc1C(=O)O | 0.906 (inactive) | 0.574 | 8240 | 9090 | -0.363 (inactive) | -0.206 | 0.885 (inactive) |
| CC(=O)[C@]1(O)Cc2c(O)c3c(c(O)c2C(OC2CC(N)C(O)C(C)O2)C1)C(=O)c1ccccc1C3=O (stereo not given in full) | 0.995 (inactive) and 0.89 (inactive) | 0.907 and 1.04 | 734 and 2090 | 738 and 2350 | 2.4 (active) | -0.525 | -1.88 (inactive) |
| NS(=O)(=O)c1ccc(CCC(=O)O)cc1 | 0.881 (inactive) | 0.214 | 8780 | 9960 | 0.234 (inactive) | -0.0972 | 0.14 (inactive) |
| CC(C)n1cc(-c2cc(C(=O)N(C)Cc3ccncc3)c3ccc(F)cc3n2)cn1 | 0.897 (inactive) | 1.79 | 8810 | 9830 | -0.679 (inactive) | 0.655 | -0.46 (inactive) |
| CCN(Cc1nccn1C)C(=O)c1cc(-c2cnc(C)nc2)nc2cc(F)ccc12 | 0.881 (inactive) | 1.32 | 8950 | 10200 | -0.0942 (inactive) | -0.488 | -0.2 (inactive) |
| O=C(Nc1cccnc1)C1CCN(C(=O)c2ccccc2Cl)CC1 | 0.886 (inactive) | 1.9 | 8890 | 10000 | 0.0994 (inactive) | -0.159 | -0.045 (inactive) |
| O=C(NCCc1ccco1)c1cc(C2CC2)[nH]n1 | 0.916 (inactive) | 1.14 | 9380 | 10200 | 0.356 (inactive) | 0.504 | -0.495 (inactive) |
| Nc1ncc(Cc2ccccc2)s1 | 0.906 (inactive) | 0.514 | 8010 | 8850 | -0.355 (inactive) | -0.511 | -0.26 (inactive) |
| COc1cc2c(cc1-c1nnc3ccccn13)OCO2 | 0.908 (inactive) | 2.79 | 8030 | 8840 | 0.597 (inactive) | -0.284 | -0.465 (inactive) |
| COc1ccccc1-c1noc(Cc2ccc3c(c2)OCO3)n1 | 0.864 (inactive) | 2.45 | 7680 | 8890 | 0.0213 (inactive) | 1.35 | 1.62 (inactive) |
| O=C(O)C(C(=O)O)c1ccccc1 | 0.911 (inactive) | 0.169 | 8920 | 9780 | 0.44 (inactive) | -0.084 | 0.49 (inactive) |
| CC[C@H](C)C(=O)O[C@H]1C[C@H](O)C=C2C=C[C@H](C)[C@H](CC[C@@H]3C[C@@H](O)CC(=O)O3)[C@H]21 | 0.872 (inactive) | 2.14 | 9300 | 10700 | 0.0534 (inactive) | -0.0126 | 0.555 (inactive) |
| O=C(NCCc1nc2ccc(F)cc2[nH]1)c1cnccn1 | 0.896 (inactive) | 1.56 | 8500 | 9500 | 0.845 (inactive) | -0.308 | -0.435 (inactive) |
| O=C(O)c1ccc(-c2cc(Cl)ccc2Cl)o1 | 0.874 (inactive) | 0.439 | 8600 | 9840 | -0.277 (inactive) | 0.0393 | 0.44 (inactive) |
| c1ccn2cc(CCNc3ncnc4nc[nH]c34)nc2c1 | 0.837 (inactive) | 1.9 | 8280 | 9890 | -0.607 (inactive) | -0.578 | -0.4 (inactive) |
| O=C(O)CCCc1nc(-c2cccc([N+](=O)[O-])c2)no1 | 0.855 (inactive) | 0.356 | 7990 | 9350 | 1.15 (inactive) | -0.0224 | 0.71 (inactive) |
| CCCc1cn(CC2CCCN(C(=O)c3nc4ncccn4n3)C2)nn1 (stereo not given) | 0.866 (inactive) | 1.31 | 9000 | 10400 | -0.289 (inactive) | -0.243 | -0.51 (inactive) |
| Cc1nc(CCNC(=O)Nc2nnc(-c3cccs3)s2)sc1C | 0.877 (inactive) | 1.44 | 7610 | 8680 | -0.443 (inactive) | -0.248 | 0.645 (inactive) |
| O=c1ccn2c(n1)OC1C(O)C(CO)OC12 (stereo not given) | 0.869 (inactive) | 0.596 | 8620 | 9930 | 0.627 (inactive) | -0.112 | 0.87 (inactive) |
| CCN(CC)S(=O)(=O)c1cc(C(=O)Nc2ccccc2C(=O)O)ccc1Br | 0.904 (inactive) | 0.416 | 8290 | 9170 | -0.577 (inactive) | 0.639 | 0.82 (inactive) |
| CCn1cnc(NC(=O)N(C)Cc2ccc(OC)cc2)n1 | 0.869 (inactive) | 1.63 | 8620 | 9910 | -0.112 (inactive) | -0.365 | 1.77 (inactive) |
| O=C(O)c1ccc(-c2ccc(F)cc2)cc1 | 0.935 (inactive) | 1.32 | 7840 | 8390 | -0.835 (inactive) | -0.109 | 0.26 (inactive) |
